The text below walks through data of PubChem BioAssay (EPA / NIEHS).

Results filed as inconclusive are left out. Activity calls are given as the source filed them. The calls were made as follows: active = hit-call score of the fitted dose curve at least 0.9, where 1 is the maximum; inconclusive = response in the unintended direction; inactive = score below 0.9.

As a reminder, the AC50 is the concentration at which the activity in the assay is half-maximal.

Assay [1] is described as follows: TOX21_p53_BLA_p2_viability: Viability Assessment in the Tox21 HCT-116 p53 Agonism Beta-lactamase Assay, Phase 2 (AID 2283591).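 Also: compound exposure lasted 16 h at 37 °C; actives lower the ATP signal meaning cytotoxicity.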 An outline of the steps:
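HCT116 p53-bla cells, 4000/well, dosed after 5 h plating (217-fold dilution of DMSO stocks) and incubated 16 h at 37C. Viability taken as cellular ATP by CellTiter-Glo luminescence after 30 min RT; signal loss marks cytotoxicity.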

A short description of assay [2]: TOX21_p53_BLA_p3_viability: Viability Assessment in the Tox21 HCT-116 p53 Agonism Beta-lactamase Assay, Phase 3 (AID 2283593).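 Also: cells exposed to compound for 16 h before reading.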 An outline of the steps:
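HCT116 cells, 4000/well, dosed 5 h after plating by pin transfer (217-fold dilution from DMSO stock) and incubated 16 h at 37C, 5% CO2. Viability read as ATP luminescence with CellTiter-Glo after 30 min at room temperature.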

Assay [3] concerns the target Cellular tumor antigen p53 (Homo sapiens) (UniProt P04637). As to the kind of experiment: TOX21_p53_BLA_p3_ratio: Tox21 HCT-116 p53 Agonism Beta-lactamase Assay, Ratio, Phase 3 (AID 2283596). The procedure, abridged:
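Cells were seeded at 4000/well, rested 5 h at 37C, then dosed with DMSO compound solutions (217-fold dilution) for 16 h. CCF4-AM substrate was loaded for 2 h at room temperature, and the 460/530 nm emission ratio was fitted for gain of signal versus DMSO.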

Assay [4] can be described thus: TOX21_p53_BLA_p4_viability: Viability Assessment in the Tox21 HCT-116 p53 Agonism Beta-lactamase Assay, Phase 4 (AID 2283597).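 Also: hits lower the luminescence signal meaning cytotoxicity.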 The procedure, abridged:
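Cytotoxicity was inferred from loss of CellTiter-Glo luminescence. HCT116 cells had been dosed with compounds after 5 h plating, incubated 16 h at 37C and 5% CO2, and exposed to the CCF4-AM substrate for 2 h.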

The target in assay [5] is Cellular tumor antigen p53 (Homo sapiens) (UniProt P04637). Briefly: TOX21_p53_BLA_p5_ratio: Tox21 HCT-116 p53 Agonism Beta-lactamase Assay, Ratio, Phase 5 (AID 2283599). An outline of the steps:
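HCT-116 p53-bla cells (4000/well) plated 5 h, dosed with compound (217-fold DMSO dilution) for 16 h at 37 C; CCF4-AM substrate 2 h at room temperature. Activity is the 460/530 nm emission ratio (405 nm excitation), fitted in gain-of-signal direction versus DMSO.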

The nature of assay [6]: TOX21_p53_BLA_p5_viability: Viability Assessment in the Tox21 HCT-116 p53 Agonism Beta-lactamase Assay, Phase 5 (AID 2283600). The procedure, abridged:
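Luciferase-coupled ATP quantitation of cells treated for 16 h (37C, 5% CO2) with test chemicals delivered in DMSO via a 217-fold dilution; 4000 cells/well; reagent incubated 30 min at room temperature before luminescence reading.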

The target in assay [7] is Cellular tumor antigen p53 (Homo sapiens) (UniProt P04637). Briefly: TOX21_p53_BLA_p2_ratio: Tox21 HCT-116 p53 Agonism Beta-lactamase Assay, Ratio, Phase 2 (AID 2283592). The procedure, abridged:
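Ratio endpoint: beta-lactamase cleavage of CCF4-AM, blue (460 nm) over green (530 nm). HCT116 reporter line; 16 h treatment, 37C; substrate 2 h RT.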

Assay [8] shares this target. As to the kind of experiment: TOX21_p53_BLA_p4_ratio: Tox21 HCT-116 p53 Agonism Beta-lactamase Assay, Ratio, Phase 4 (AID 2283601). An outline of the steps:
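HCT-116 p53 beta-lactamase reporter cells (4000/well) preincubated 5 h, then compound (217-fold dilution of DMSO stock) for 16 h at 37C. CCF4-AM substrate added 2 h at room temperature; 460/530 nm emission ratio fitted upward versus DMSO.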

Sequence of Cellular tumor antigen p53 (Homo sapiens) (P04637 whole entry, looked up): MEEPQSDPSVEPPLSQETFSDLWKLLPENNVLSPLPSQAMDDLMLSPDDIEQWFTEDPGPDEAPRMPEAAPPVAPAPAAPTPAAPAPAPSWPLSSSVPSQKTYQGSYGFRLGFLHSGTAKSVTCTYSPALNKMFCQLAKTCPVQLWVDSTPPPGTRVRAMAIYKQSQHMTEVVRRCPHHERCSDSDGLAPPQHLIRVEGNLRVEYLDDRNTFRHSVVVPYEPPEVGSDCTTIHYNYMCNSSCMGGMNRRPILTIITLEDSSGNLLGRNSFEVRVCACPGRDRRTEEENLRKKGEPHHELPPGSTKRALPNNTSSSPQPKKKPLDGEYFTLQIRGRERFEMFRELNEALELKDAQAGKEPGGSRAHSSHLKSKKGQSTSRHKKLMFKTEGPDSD

As for `CC(C)(C)CC(C)(C)c1cc(Cc2cc(C(C)(C)CC(C)(C)C)cc(-n3nc4ccccc4n3)c2O)c(O)c(-n2nc3ccccc3n2)c1`, the compound was called inactive in assay [1], in assay [2], in assay [3], in assay [4], in assay [5] and in assay [6].

With `CCCCCCCN(CC)CCCC(O)c1ccc(NS(C)(=O)=O)cc1` (centres undefined), the compound was called inactive in assay [1], in assay [2], in assay [3] and in assay [4].

For `CCC(C)C(C(=O)OCC[N+](C)(CC)CC)c1ccccc1` (centres undefined), the outcome in assay [1], in assay [2], in assay [3] and in assay [4] was inactive.

In the case of `Cn1cc(S(C)=O)c(=O)c2ccc(F)cc21` (centres undefined), the call in assay [1], in assay [7] and in assay [8] was inactive.

For the compound `CCC(C)(C)OC(=O)N[C@@H](Cc1c[nH]c2ccccc12)C(=O)N[C@@H](CCSC)C(=O)N[C@@H](CC(=O)O)C(=O)N[C@@H](Cc1ccccc1)C(N)=O`, the compound was called inactive in assay [1], in assay [7], in assay [6] and in assay [8].

With `C=CCOc1cc(Cl)ccc1C(=O)NCCN(CC)CC`, the compound was classed as inactive in assay [1], in assay [7], in assay [5] and in assay [8].

Turning to `CC1COc2ccccc2N1` (centres undefined), the compound was classed as inactive in assay [1], in assay [2], in assay [3] and in assay [4].

`CCc1ccc(C)cc1`: the outcome in assay [1], in assay [7] and in assay [6] was inactive.

`COc1cc([C@H]2Oc3cc([C@H]4Oc5cc(O)cc(O)c5C(=O)[C@@H]4O)ccc3O[C@@H]2CO)ccc1O`: in assay [1], the result was inactive. Besides, the figures for the concentration at half-maximal activity (AC50) in assay [7] and in assay [8] were 86.2 µM (active) and 87.1 µM (active), respectively.

On to `O=S(O)CNc1ccc(S(=O)(=O)c2ccc(NCS(=O)O)cc2)cc1`, for which the call in assay [1], in assay [2] and in assay [3] was inactive.

As to `CCNC(=O)/C=C/c1cccc(Br)c1`, the compound was called inactive in assay [1], in assay [2], in assay [3], in assay [4], in assay [5] and in assay [6].

`N=C(N)N`: the result in assay [1], in assay [7], in assay [6] and in assay [8] was inactive.

`CN(C)CCc1c[nH]c2ccc(Cn3cncn3)cc12`: the call in assay [1], in assay [7] and in assay [8] was inactive.

Consider `COc1cc2nc(N3CCN(C(=O)C4COc5ccccc5O4)CC3)nc(N)c2cc1OC` (centres undefined), for which the result in assay [1], in assay [2], in assay [3] and in assay [4] was inactive.

As for `ClC(Cl)(Br)Br`, the result in assay [1], in assay [7] and in assay [6] was inactive.

In the case of `C=C(C)C(=O)OCC[N+](C)(C)C`, the result in assay [1], in assay [7] and in assay [8] was inactive. Besides, the AC50 in assay [5] is 72.9 µM (active).

`CN1CCN(CC(=O)N2c3ccccc3C(=O)Nc3cccnc32)CC1`: the compound was classed as inactive in assay [1], in assay [2] and in assay [3].

Turning to `CC(C)(C)NCC(O)CSc1nc(-c2ccc(C(N)=O)s2)cs1` (centres undefined), the call in assay [1], in assay [2], in assay [3], in assay [4], in assay [5] and in assay [6] was inactive.

Regarding `CC(C)(C)NC[C@H](O)COc1cccc2c1CCCC2=O`, the outcome in assay [1], in assay [2], in assay [3], in assay [4], in assay [5] and in assay [6] was inactive.

Take `CCOC(=O)[C@H](CCc1ccccc1)N[C@@H](C)C(=O)N1Cc2ccccc2C[C@H]1C(=O)O`: the compound was classed as inactive in assay [1], in assay [2], in assay [3], in assay [4], in assay [5] and in assay [6].

With `CC(C)C(=O)OC(=O)C(C)C`, the call in assay [1], in assay [2], in assay [3], in assay [4] and in assay [5] was inactive.

Turning to `NO`, the compound was called inactive in assay [1], in assay [7] and in assay [8].

As for `O=C(O)c1cc(=O)c2ccccc2o1`, the call in assay [1], in assay [7], in assay [6] and in assay [8] was inactive.

On to `CC(=O)OC[C@H]1O[C@@H](O[C@H]2[C@H](O)[C@@H](OC(=O)c3ccccc3C(=O)O)[C@H](O)O[C@@H]2COC(C)=O)[C@H](O)[C@@H](OC(=O)c2ccccc2C(=O)O)[C@@H]1O`, for which the result in assay [1], in assay [2], in assay [3] and in assay [4] was inactive.

`CCN(CC)CCNC(=O)c1cc(Br)c(N)cc1OC`: the call in assay [1], in assay [7], in assay [6] and in assay [8] was inactive.

Take `CC(N)CCCC(C)(C)O` (centres undefined): the result in assay [1], in assay [7] and in assay [6] was inactive.

Turning to `CCCCCCCN`, the outcome in assay [1], in assay [7] and in assay [8] was inactive.

With `CC(C)C(=O)OCC(=O)[C@@]12O[C@H](C3CCCCC3)O[C@@H]1C[C@H]1[C@@H]3CCC4=CC(=O)C=C[C@]4(C)[C@H]3[C@@H](O)C[C@@]12C`, the outcome in assay [1], in assay [2], in assay [3], in assay [4], in assay [5] and in assay [6] was inactive.

Take `CCCC(=O)OC[C@@H](OC(=O)CCC)[C@@H](OC(=O)CCC)[C@H](Cn1c2nc(=O)[nH]c(=O)c-2nc2cc(C)c(C)cc21)OC(=O)CCC`: the compound was called inactive in assay [1], in assay [2], in assay [3] and in assay [4].

With `CC[C@@]1([C@@H]2O[C@@H]([C@H]3O[C@@](O)(CO)[C@H](C)C[C@@H]3C)C[C@@H]2C)CC[C@H]([C@]2(C)CC[C@]3(C[C@H](O)[C@@H](C)[C@@H]([C@@H](C)[C@@H](OC)[C@H](C)C(=O)O)O3)O2)O1` (stereo in doubt), the call in assay [1], in assay [2], in assay [3], in assay [4], in assay [5] and in assay [6] was inactive. The result in assay [8] was inactive.

In the case of `C=C1CC2C3CCC4=CC(=O)C=C[C@]4(C)[C@@]3(F)[C@@H](O)C[C@]2(C)[C@@]1(O)C(=O)COC(C)=O` (some centres undefined), the outcome in assay [1], in assay [2], in assay [3], in assay [4], in assay [5] and in assay [6] was inactive. The result in assay [8] was inactive.

Consider `CSc1ccc(/C=C2/C(C)=C(CC(=O)O)c3cc(F)ccc32)cc1`, for which the half-maximal activity concentration (AC50) in assay [1] is 22.4 µM (active); in assay [2], 41.1 µM (active); in assay [4] it was 23.1 µM (active); in assay [5] it was 19.7 µM (active); in assay [6] it was 36.4 µM (active). The outcome in assay [3] and in assay [8] was inactive.

As to `CC(=O)C=Cc1ccco1`, the result in assay [1], in assay [2], in assay [3], in assay [4], in assay [5] and in assay [6] was inactive. Also, the result in assay [8] was inactive.

For `CCOC(=O)[C@H](CCc1ccccc1)N[C@@H](C)C(=O)N1[C@H](C(=O)O)C[C@H]2CCCC[C@@H]21`, the compound was called inactive in assay [1], in assay [2], in assay [3], in assay [4], in assay [5] and in assay [6]. Further, the outcome in assay [8] was inactive.
